The first test concerns the target T1, MoHTR1 (Magnaporthe oryzae, UniProt Q2KEJ2 20-198).
T1 sequence: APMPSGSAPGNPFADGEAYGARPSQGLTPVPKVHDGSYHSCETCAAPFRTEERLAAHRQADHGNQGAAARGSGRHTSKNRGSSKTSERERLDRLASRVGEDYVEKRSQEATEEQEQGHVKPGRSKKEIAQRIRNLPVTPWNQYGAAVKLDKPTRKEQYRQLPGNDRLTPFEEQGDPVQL
Briefly: array; high values mean tight binding. Conditions: protein: recombinant; tags: DsRed; 6xHis (pET-32a vector); dsDNA, one strand shown.
For CTAACTCC, the binding signal came to 22500 a.u. The same measure, in the same setting: the result for CAATCTCC reads 20800 a.u; that for TCTCAATC, 24100 a.u; that for CTCTAATC, 21800 a.u.

Turning to CTCCAACC, the binding signal worked out at 14800 a.u.

Take CCACCTCC: the binding signal is 24000 a.u. The same measure, in the same setting: the result for CCTCCTCC reads 21700 a.u. On the same count and under the same terms, as for CTCATACC, the figure is 25600 a.u; as for AACTCCTC, 22100 a.u.

On to CCGCCACC, for which the binding signal was determined as 13400 a.u.

With CCTCCACC, the binding signal came to 23900 a.u.

As to TCCAATCC, the binding signal was 22900 a.u. The same measure, in the same setting: the result for CTCAACTC reads 24700 a.u; that for CCTCAATC, 19700 a.u; that for CAATCCTC, 20100 a.u. Take AACTCTCC: the binding signal amounted to 21600 a.u. In the case of CAATCTTC, the binding signal was 27900 a.u.

For the sequence TCAATCTC, the binding signal worked out at 23900 a.u. On to CATACTCC, for which the binding signal stood at 19100 a.u. Same read-out and setting: as for CTTCAATC, the figure is 21100 a.u; as for CCAACTCC, 20800 a.u.

Turning to CCATACAC, the binding signal came to 14100 a.u.

The target in a further test is T2, MoHTR2 (Magnaporthe oryzae, UniProt G5EHQ6 19-110).
T2 sequence: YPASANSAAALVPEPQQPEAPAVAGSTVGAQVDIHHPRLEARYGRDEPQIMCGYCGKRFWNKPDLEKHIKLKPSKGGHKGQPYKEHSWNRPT
Briefly: array; high values mean tight binding. As to conditions: protein: recombinant; tags: DsRed; 6xHis (pET-32a vector); dsDNA, one strand shown.
As to CCACCTCC, the binding signal is 11800 a.u. For the sequence CCTCCTCC, the binding signal was 10800 a.u.

Regarding CATACCTC, the binding signal is 8490 a.u. The same measure, in the same setting: the result for CCTCCACC reads 11600 a.u. Turning to CCGCCTCC, the binding signal worked out at 8800 a.u. Still for that read-out and setting: as for CCTCCGCC, the figure is 9500 a.u.

Source of the values: publication PMC7672089, “Two nuclear effectors of the rice blast fungus modulate host immunity via transcriptional reprogramming”.
